This is part of a sample that, as a whole, favours compounds with a hit. Of some 83,000 tested, about 20% had one in any assay.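 Testing used 96-well plates and a 48-hour single-concentration exposure. Example: -40 means 40% of the starting cells died.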 A number with no mark means an inactive call. Activity calls are given as the source filed them. How the source made its calls: active means growth percent below 10; inactive means the rest.
Tests used:
Assay in all cases: NCI-60 one-dose screen, 48 h (100 = growth as untreated, 0 = no growth, -100 = all killed)
Settings in all cases: 10 µM unless noted
HCT-15 colon = system: HCT-15 colon
HT29 colon = system: HT29 colon
SNB-75 CNS = system: SNB-75 CNS
SNB-19 CNS = system: SNB-19 CNS
U251 CNS = system: U251 CNS
PC-3 prostate = system: PC-3 prostate
SK-MEL-5 melanoma = system: SK-MEL-5 melanoma
UACC-62 melanoma = system: UACC-62 melanoma
LOX IMVI melanoma = system: LOX IMVI melanoma
SK-MEL-2 melanoma = system: SK-MEL-2 melanoma
EKVX NSCLC = system: EKVX NSCLC
SN12C renal = system: SN12C renal
UO-31 renal = system: UO-31 renal
TK-10 renal = system: TK-10 renal
ACHN renal = system: ACHN renal
CAKI-1 renal = system: CAKI-1 renal
A498 renal = system: A498 renal
CCRF-CEM leukemia = system: CCRF-CEM leukemia
MOLT-4 leukemia = system: MOLT-4 leukemia
SK-MEL-28 melanoma = system: SK-MEL-28 melanoma

Structure (SMILES)	growth (HCT-15 colon)	growth (HT29 colon)	growth (SNB-75 CNS)	growth (SNB-19 CNS)	growth (U251 CNS)	growth (PC-3 prostate)	growth (SK-MEL-5 melanoma)	growth (UACC-62 melanoma)	growth (LOX IMVI melanoma)	growth (SK-MEL-2 melanoma)	growth (EKVX NSCLC)	growth (SN12C renal)	growth (UO-31 renal)	growth (TK-10 renal)	growth (ACHN renal)	growth (CAKI-1 renal)	growth (A498 renal)	growth (CCRF-CEM leukemia)	growth (MOLT-4 leukemia)	growth (SK-MEL-28 melanoma)
CC/C=C\C/C=C\C[C@H]1C/C=C2/C(=O)C=C[C@H]2C/C=C\CCC(=O)O1	-14.6% (active)	-16.5% (active)	62%	40.6%	2.71% (active)	-18.9% (active)	-58.4% (active)	-43.6% (active)	-68.4% (active)	7.15% (active)	18.3%	-10.2% (active)	-51.7% (active)	2.67% (active)	-63.5% (active)	34.1%	77.7%	3.86% (active)	-3.06% (active)	–
O=C1CCC(=O)N1Cc1ccccc1	99.9%	101%	80.4%	110%	101%	100%	102%	104%	90.5%	95.1%	97.3%	104%	98.1%	92.2%	101%	94.2%	–	108%	101%	–
O=C(/C=C/CN1CCOCC1)Nc1cc2c(Nc3ccc(F)c(Cl)c3F)ncnc2cc1OCCOC(F)F	38.1%	43.3%	21.5%	70%	81.2%	46.1%	50.4%	65.7%	15.3%	85.6%	24.8%	34.4%	22.9%	33.9%	14.2%	15.9%	–	94%	69.5%	–
CCOC(=O)C(Cc1ccccc1)n1c(O)c(C=Nc2ccc(C(=O)OCCN(CC)CC)cc2)sc1=O (stereo not given)	89.4%	62.4%	99.7%	95.3%	96.3%	72.8%	88.7%	97.7%	93.7%	90.7%	–	92.1%	84.7%	112%	104%	97.4%	–	68.2%	69.3%	–
CC(C)(C)c1cn2cccc(C(=O)N3CCN(CC(=O)Nc4ccc(Cl)cc4C(=O)c4ccccc4Cl)CC3)c2n1	47.5%	22.2%	78.4%	73.2%	43.4%	17.6%	12.5%	57.6%	63.5%	65.4%	40.8%	72.6%	47%	69%	44.8%	67.5%	-0.735% (active)	27.9%	16.4%	–
O=c1cc(C2NCCc3c2[nH]c2ccccc32)c2c(ccc3ccccc32)o1 (stereo not given)	44.5%	56.2%	51.6%	88.3%	66.1%	56%	76.4%	48.7%	36.8%	36.2%	75.3%	87.5%	26.2%	71.7%	31.7%	15.5%	46.3%	77.8%	75.1%	–
COc1ccc(/C=C/C(=O)c2cccc(B(O)O)c2)cc1O	12%	69.5%	9.35% (active)	59.5%	44.2%	59.9%	81.7%	33.7%	13.8%	107%	–	28.7%	19.9%	99.3%	60.6%	–	52.1%	37.3%	46.6%	–
COC(=O)c1cc(-c2cccs2)c(C#N)c(N)c1C#N	101%	106%	83.4%	97.1%	95.5%	95.5%	102%	99.3%	99%	112%	–	102%	92.7%	116%	107%	–	104%	92.5%	98.1%	–
COc1ccc(/C=C2\C(=O)N(C(=O)c3csc(NC(C)=O)n3)N=C2C)cc1	103%	98.9%	86.5%	102%	101%	98.9%	107%	108%	96%	94.8%	–	106%	81.9%	102%	–	99%	121%	99%	86.9%	–
CNC(=O)c1cc(Oc2ccc3c(c2)sc2nc(-c4ccc(Cl)cc4)cn23)ccn1	83.6%	105%	47.9%	54%	69.5%	78.8%	87.4%	85.1%	87.4%	116%	80.9%	95.9%	85.7%	110%	–	78.8%	88.8%	93.6%	93%	–
COc1ccc(NC(=O)CSc2nc3ccc(Cl)cc3c(=O)n2-c2ccccc2C(F)(F)F)c(OC)c1OC	97.8%	97.3%	-17.3% (active)	68.1%	58%	75.1%	89.7%	68.7%	88%	53.3%	–	80.1%	77.6%	–	61.2%	78.4%	78.3%	33.7%	106%	92.1%
COc1cc(C(=O)N2CCN(C(=O)c3ccco3)CC2)c(N)cc1OCc1ccccc1	101%	107%	96.8%	103%	99.1%	98.5%	94.9%	93.8%	92.4%	77.6%	94.6%	101%	41.9%	107%	99.6%	105%	105%	86.4%	95.4%	–
COc1cc(NCCN=C(N)NC(N)=NC(C)C)c2ncccc2c1	100%	61.2%	63.8%	84%	79.7%	73.4%	37.2%	102%	89.2%	-14.2% (active)	–	74.8%	81.7%	110%	94.1%	95.3%	91.2%	–	67.5%	–
O=c1[nH]c(CN2CCN(c3ccccc3F)CC2)nc2sc3c(c12)CCC3	112%	106%	87.8%	106%	104%	102%	107%	91.9%	99.2%	87.6%	100%	99.7%	95.2%	-3.37% (active)	113%	122%	93%	100%	99.8%	–
CCCCCC(=O)OCc1ccccc1	94.6%	106%	90.3%	105%	103%	104%	104%	103%	96.8%	92.7%	–	98.1%	82.7%	99.7%	98.1%	96.5%	114%	–	86.3%	–
NC(=O)NNC(=O)c1ccccc1	97.6%	113%	85.9%	111%	97.7%	96.5%	104%	104%	96.5%	128%	96.3%	114%	89.8%	103%	109%	92.5%	124%	105%	102%	–
COC(=O)[C@H]1[C@H](OC)[C@@H](OC(=O)/C=C/c2ccncc2)CC2CN3CCc4c([nH]c5cc(OC)ccc45)[C@@H]3C[C@@H]21 (stereo not given in full)	75.5%	68.9%	48.6%	84.1%	67.1%	56%	89.6%	43.8%	50.4%	103%	–	70.2%	56.9%	91.6%	63%	53.3%	–	57.5%	78.2%	–
